The record followed here is PubChem BioAssay AID1508624 (National Center for Advancing Translational Sciences (NCATS), 2021).

In all, about 48,000 compounds went through this assay and about 120 (0.25%) were called active. Another 4% or so got no clear call; they are omitted. The call rests on the fitted dose curve; in most records, active means well fitted activation curve with a large enough effect; inconclusive means small, poorly fitted or top-dose-only effect, or another doubt; inactive means no such curve, though single readings can be large or run the other way. The list comes from a sample in which actives are over-represented; it also holds similar structures and randomly drawn compounds.

A short description of the experiment: Primary qHTS for Identification of Small Molecule Activators of Huntingtin-Antisense Promoter Activity. Further: nearly all actives have a fitted effect of over 55% in size. The following applies: HEK293 HTT-AS promoter firefly luciferase reporter (activity 0% = vehicle and -100% = no light), 24 h; series mostly up to 57.5 µM; activity change, positive = activation: at the top concentration. An excerpt:
Assay Provider: Russell L. Margolis M.D.
Department Neurology, Johns Hopkins University School of Medicine, Baltimore, MD
Huntington's Disease (HD) is a neurodegenerative disorder caused by a CAG repeat expansion in exon 1 of huntingtin (HTT). While there are currently no disease-modifying treatments for HD, recent efforts have focused on development of nucleotide-based therapeutics to lower HTT expression. As an alternative to siRNA or oligonucleotide methods, we hypothesized that suppression of HTT expression might be accomplished by small molecules that either (1) directly decrease HTT expression by suppressing HTT promoter activity or (2) indirectly decrease HTT expression by increasing the promoter activity of HTT-AS, the gene antisense to HTT that appears to inhibit expression of HTT.
We developed and employed a high throughput screen for modifiers of HTT and HTT-AS promoter activity using luminescent reporter HEK293 cells; of the 52,041 compounds tested, we identified 898 replicable hits. We used a rigorous stepwise approach to assess compound toxicity and the capacity of the compounds to specifically lower huntingtin protein in 5 different cell lines, including HEK293 cells, HD lymphoblastoid cells, mouse primary neurons, HD iPSCs differentiated into cortical-like neurons, and HD hESCs. We found no compounds which were able to lower huntingtin without lowering cell viability in all assays, though the potential efficacy of a few compounds at non-toxic doses could not be excluded.
SEQUENCE No. (1, 2, 3, etc.); […] (e.g., Cells, Incubation, Reagent, etc.); VALUE and DESCRIPTION.
1; Reagent; 4 uL; 2,500 Hek293 luciferase reporter cells per wells
3; Compound; 23 nL; Control inhibitor / compound library
5; Reagent; 2.5 uL; Firefly Luc reagent; Dual-Glo Luciferase Reporter Assay System (Promega)
6; Time; 10 min; room temperature incubation
7; Detection; Luminescence; FLuc
NOTES (numbers refer to sequence above)
1; High-throughput screening, measuring luminescence from a Hek293 luciferase reporter, was performed in 1,536 well white-walled tissue-culture treated plates. 2,500 cells were plated in 4 µL of Opti-MEM per well using a Multidrop Combi Reagent Dispenser (ThermoFisher).
2; Assay plates were cultured for 24 hours.
3; Control inhibitor (PTC124; final concentration of 50 uM) and compound library (at final concentrations of 460 nM - 57.5 uM) were added to the assay plate using the Kalypsis Pintool Robotic System equipped with 1536 pinheads.
4; Cells were then incubated for 24 hours at 37 degrees C prior to luminescence measurements.
5; In all cases, luminescence was measured using the Dual-Glo Luciferase Reporter Assay System (Promega) following the manufacturer's instructions.
6; Room temperature incubation.
7; Luminescence signal was obtained using the PerkinElmer ViewLux plate reader. Results were normalized to vehicle control (0% activity) and zero RLU (-100% activity).
For orientation: In qHTS, concentration-response curves come from the screen itself.
As to `CCCS(=O)(=O)Nc1cccc(-c2cn3ccsc3n2)c1`, the “activity change, positive = activation” value is 0.221% (inactive).

As to `CC(Nc1ccc(-c2nc(-c3ccco3)no2)cc1[N+](=O)[O-])c1ccccc1` (stereo not drawn), the “activity change, positive = activation” value was 18% (inactive).

On to `CCCN(C(=O)Cn1cc(S(=O)(=O)N2CCN(c3ccccc3F)CC2)c2ccccc2c1=O)c1cccc(C)c1`, for which the “activity change, positive = activation” value is -11.8% (inactive).

On to `Cc1cc(Cl)ccc1OCC(=O)N(Cc1ccc(N(C)C)cc1)C1CCS(=O)(=O)C1` (stereo not drawn), for which the “activity change, positive = activation” value was -14.8% (inactive).

Regarding `CC(=O)c1ccc(NC(=O)c2nc3nc(C)cc(C(F)F)n3n2)cc1`, the “activity change, positive = activation” value is -1.75% (inactive).

Consider `CSc1nc(Nc2ccc(F)cc2)cc(-c2ccccc2)n1`, for which the “activity change, positive = activation” value was -31.3% (inactive).

Regarding `COc1ccc(-c2nc3c4ccccc4n(CC(=O)Nc4ccc(C(C)=O)cc4)c(=O)n3n2)cc1`, the “activity change, positive = activation” value was 0.837% (inactive).

Regarding `COC(=O)c1cc(Cl)c(NC(C)=O)cc1OC`, the “activity change, positive = activation” value is 3.75% (inactive).

Take `O=C(NCC(c1ccc(Cl)cc1)N1CCOCC1)c1ccccc1F` (stereo not drawn): the “activity change, positive = activation” value is -2.89% (inactive).

Consider `COCCCNC(=O)c1ccc(NC(=O)c2nsc3ccccc23)cc1`, for which the “activity change, positive = activation” value is -39% (inactive).

For the compound `Cc1ccc(Cl)cc1N(C)C(=O)C1CCCN(c2ncnc3onc(-c4ccc(F)cc4)c23)C1` (stereo not drawn), the “activity change, positive = activation” value is -34% (inactive).

In the case of `Cc1nnc(SCC(=O)NCc2ccccc2Cl)c2nn(-c3ccccc3)c(C)c12`, the “activity change, positive = activation” value was -52.7% (inactive).

`CC1CCN(c2nc3ccc(C(=O)N4CCN(c5ccccc5)CC4)cc3s2)CC1`: the “activity change, positive = activation” value is -77.4% (inactive).

As to `CCOc1ccc(NC(=O)c2c(NC(=O)Cc3ccccc3)sc3c2CCCCC3)cc1`, the “activity change, positive = activation” value is -10.1% (inactive).

Regarding `COc1ccc(CNC(=O)COCc2cc(-c3cccs3)on2)cc1OC`, the “activity change, positive = activation” value was -12% (inactive).

On to `CC(C)CNc1ccnc(NCc2csc(-c3ccccc3)n2)n1`, for which the “activity change, positive = activation” value was -89.5% (inactive).

On to `Cc1cccc(NC(=O)CSc2nc3c(oc4ccccc43)c(=O)n2-c2ccc(F)cc2)c1`, for which the “activity change, positive = activation” value is -21.1% (inactive).

For `CC(=O)c1ccc(S(=O)(=O)N2CCC(Oc3ccc(-n4cnnn4)cc3)CC2)cc1`, the “activity change, positive = activation” value was -15.4% (inactive).

As to `CCOc1ccc(CNC(=O)c2ccc3c(c2)nnn3C2CCCC2)cc1`, the “activity change, positive = activation” value was 4.86% (inactive).

`O=S(=O)(c1ccc2nc(N3CCN(c4cccc(Cl)c4)CC3)ccc2c1)N1CCCCC1`: the “activity change, positive = activation” value is -6.05% (inactive).

With `CCOc1ccc(NC(=O)CC2C(=O)N(c3cccc(OC)c3)C(=O)N2C2CCCCC2)cc1` (stereo not drawn), the “activity change, positive = activation” value is -6.38% (inactive).

On to `CCCN1CN=C(NS(=O)(=O)c2ccc(NC(C)=O)cc2)NC1`, for which the “activity change, positive = activation” value is -0.211% (inactive).

For the compound `COc1cccc(C(=O)Nc2ccc3oc(-c4ccc5ccccc5c4)nc3c2)c1`, the “activity change, positive = activation” value was 17.6% (inactive).
